PubChem BioAssay (EPA / NIEHS)
A structure can be active in one record and inactive in another. Activity calls are given as the source filed them. The calls were made as follows: active = hit-call score of the fitted dose curve at least 0.9, where 1 is the maximum; inactive = score below 0.9.

Legend:
[1] = read-out: TIMP metallopeptidase inhibitor 2 (TIMP2), TIMP2 (gene 7077); assay: BSK_KF3CT_TIMP2: BioMAP Diversity Plus: KF3CT Assay for TIMP metallopeptidase inhibitor 2 (TIMP2) Biomarker Activity (AID 2283071); settings: primary human keratinocytes with fibroblasts; actives raise or lower the signal
Summary of the method: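 Keratinocyte–fibroblast co-culture, 24 h exposure; TIMP-2 ELISA, DMSO-normalised bidirectional fit. Parallel SRB (0.1%, TCA-fixed, 560 nm) total-protein staining gauges cytotoxicity.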

[2] = read-out: Transforming growth factor beta 1 (TGFb1), TGFB1 (gene 7040); assay: BSK_KF3CT_TGFb1: BioMAP Diversity Plus: KF3CT Assay for Transforming growth factor beta 1 (TGFb1) Biomarker Activity (AID 2283072); settings: primary human keratinocytes with fibroblasts; actives raise or lower the signal
Summary of the method: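 Signal changes in either direction, relative to DMSO, define activity here. TGF-b1 is read by ELISA from a human keratinocyte-fibroblast co-culture 24 h post-dose.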

[3] = read-out: C-C motif chemokine 2 (Homo sapiens) (UniProt P13500); assay: BSK_KF3CT_MCP1: BioMAP Diversity Plus: KF3CT Assay for Monocyte Chemoattractant Protein 1 (MCP1/CCL2) Biomarker Activity (AID 2283073); settings: primary human keratinocytes with fibroblasts; actives raise or lower the signal
Summary of the method: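 Biomarker MCP-1 is measured by ELISA in primary human keratinocytes co-cultured with foreskin fibroblasts, 24 h after chemical treatment; DMSO serves as the negative control and activity baseline.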

[4] = read-out: Matrix Metallopeptidase 9 (MMP9), MMP9 (gene 4318); assay: BSK_KF3CT_MMP9: BioMAP Diversity Plus: KF3CT Assay for Matrix Metallopeptidase 9 (MMP9) Biomarker Activity (AID 2283074); settings: primary human keratinocytes with fibroblasts; actives raise or lower the signal;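 as to AC50: MMP9 protein level quantified by ELISA in the co-culture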
Summary of the method: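 Human keratinocyte and foreskin fibroblast co-culture exposed to chemicals for 24 h; MMP9 biomarker measured by ELISA, bidirectional fitting relative to DMSO; cytotoxicity tracked by SRB total protein staining in parallel cultures.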

[5] = read-out: urokinase plasminogen activator (uPA), PLAU (gene 5328); assay: BSK_KF3CT_uPA: BioMAP Diversity Plus: KF3CT Assay for urokinase plasminogen activator (uPA) Biomarker Activity (AID 2283075); settings: primary human keratinocytes with fibroblasts; actives raise or lower the signal
Summary of the method: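 Primary human keratinocyte/foreskin fibroblast co-culture exposed to chemical; uPA measured by ELISA at 24 h. Bidirectional fit versus DMSO, with parallel SRB total-protein staining for cytotoxicity.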

[6] = read-out: CD40, CD40 (gene 958); assay: BSK_LPS_CD40: BioMAP Diversity Plus: LPS Assay for CD40 Biomarker Activity (AID 2283076); settings: primary human HUVEC with PBMC; actives raise or lower the signal
Summary of the method: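 Using a multiplexed primary human co-culture (umbilical vein endothelium plus PBMC), CD40 was read by ELISA 24 h after dosing, with cytotoxicity tracked by sulforhodamine B staining of parallel cultures and activity fitted bidirectionally versus DMSO.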

[7] = read-out: E-selectin (Homo sapiens) (UniProt P16581); assay: BSK_LPS_Eselectin: BioMAP Diversity Plus: LPS Assay for Eselectin Biomarker Activity (AID 2283077); settings: primary human HUVEC with PBMC; actives raise or lower the signal
Summary of the method: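 Dose chemical onto LPS-driven HUVEC/PBMC co-culture; after 24 h, run ELISA for E-selectin; fit up- and down-going responses relative to DMSO control.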

[8] = read-out: Interleukin-8 (IL8), CXCL8 (gene 3576); assay: BSK_LPS_IL8: BioMAP Diversity Plus: LPS Assay for Interleukin-8 (IL8) Biomarker Activity (AID 2283078); settings: primary human HUVEC with PBMC; actives raise or lower the signal
Summary of the method: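 In this LPS system, chemical-treated human umbilical vein endothelium/PBMC co-cultures were harvested at 24 h for IL-8 ELISA.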

[9] = BSK_LPS_SRB: Viability Assessment in the BioMAP Diversity Plus: LPS Assay (AID 2283079); settings: primary human HUVEC with PBMC;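 also: total protein by sulforhodamine B absorbance as a cytotoxicity measure; measured one day after compound addition; fitted in both directions against DMSO so loss or gain of signal counts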
Summary of the method: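 Cytotoxicity endpoint in human endothelial–PBMC co-culture: 24 h exposure, then SRB (0.1%) staining, 560 nm read.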

[10] = read-out: Interleukin-1 alpha (IL1a), IL1A (gene 3552); assay: BSK_LPS_IL1a: BioMAP Diversity Plus: LPS Assay for Interleukin-1 alpha (IL1a) Biomarker Activity (AID 2283080); settings: primary human HUVEC with PBMC; actives raise or lower the signal
Summary of the method: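 Primary human HUVEC and PBMC co-culture stimulated with LPS is dosed and harvested at 24 h. Both increases and decreases in ELISA-measured IL-1a are scored relative to DMSO.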

[11] = read-out: Monocyte Chemoattractant Protein-1 (MCP1), CCL2 (gene 6347); assay: BSK_LPS_MCP1: BioMAP Diversity Plus: LPS Assay for Monocyte Chemoattractant Protein-1 (MCP1) Biomarker Activity (AID 2283081); settings: primary human HUVEC with PBMC; actives raise or lower the signal
Summary of the method: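 Values derive from bidirectional fitting against DMSO of ELISA-measured MCP-1 in a human primary endothelial and mononuclear cell co-culture, 24 h after chemical addition under LPS activation.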

[12] = BSK_LPS_PGE2: BioMAP Diversity Plus: LPS Assay for Prostaglandin E2 (PGE2) Biomarker Activity (AID 2283082); settings: primary human HUVEC with PBMC; actives raise or lower the signal;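 as to AC50: secreted prostaglandin E2 measured by ELISA in LPS-stimulated co-culture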
Summary of the method: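 Endpoint derived from bidirectional curve fitting versus DMSO of ELISA-measured PGE2 in LPS-stimulated human primary vascular co-culture (HUVEC with PBMC) harvested at 24 h.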

[13] = read-out: Macrophage colony-stimulating factor (MCSF), CSF1 (gene 1435); assay: BSK_LPS_MCSF: BioMAP Diversity Plus: LPS Assay for Macrophage colony-stimulating factor (MCSF) Biomarker Activity (AID 2283083); settings: primary human HUVEC with PBMC; actives raise or lower the signal
Summary of the method: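 Bidirectional fit versus DMSO of ELISA-measured M-CSF in co-cultured human umbilical vein endothelial cells and PBMC, sampled 24 h after dosing.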

[14] = read-out: Tissue Factor, F3 (gene 2152); assay: BSK_LPS_TissueFactor: BioMAP Diversity Plus: LPS Assay for Tissue Factor Biomarker Activity (AID 2283084); settings: primary human HUVEC with PBMC; actives raise or lower the signal
Summary of the method: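 Read-out: CD142 ELISA, 24 h. System: LPS-driven human endothelial/PBMC co-culture. Analysis: up- or down-signal fitted against DMSO.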

[15] = read-out: Tumor necrosis factor (Homo sapiens) (UniProt P01375); assay: BSK_LPS_TNFa: BioMAP Diversity Plus: LPS Assay for Tumour Necrosis Factor alpha (TNFa) Biomarker Activity (AID 2283085); settings: primary human HUVEC with PBMC; actives raise or lower the signal
Summary of the method: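 Primary human vascular co-culture of HUVEC and PBMC; TNFa ELISA 24 h after treatment, analysed as increase or decrease relative to DMSO control.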

[16] = read-out: Vascular cell adhesion molecule 1 (VCAM1), VCAM1 (gene 7412); assay: BSK_LPS_VCAM1: BioMAP Diversity Plus: LPS Assay for Vascular cell adhesion molecule 1 (VCAM1) Biomarker Activity (AID 2283086); settings: primary human HUVEC with PBMC; actives raise or lower the signal
Summary of the method: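 Primary human vascular co-culture (umbilical vein endothelium plus PBMC) stimulated with LPS received chemical; 24 h later VCAM-1 was read by ELISA. Overt cytotoxicity was assessed by sulforhodamine B staining of parallel cultures at the same time point.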

[17] = read-out: CD38, CD38 (gene 952); assay: BSK_SAg_CD38: BioMAP Diversity Plus: SAg Assay for CD38 Biomarker Activity (AID 2283087); settings: primary human HUVEC with PBMC; actives raise or lower the signal
Summary of the method: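 Fluorescence ELISA of cell-surface CD38 served as the read-out, with either increase or decrease fitted against DMSO controls. Cells were a human umbilical vein endothelium plus PBMC co-culture under SEB/TSST-1 stimulation, measured 24 h after dosing.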

[18] = read-out: CD40, CD40 (gene 958); assay: BSK_SAg_CD40: BioMAP Diversity Plus: SAg Assay for CD40 Biomarker Activity (AID 2283088); settings: primary human HUVEC with PBMC; actives raise or lower the signal
Summary of the method: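 Endpoint derived by fitting increases or decreases versus DMSO controls. CD40 is detected by fluorescence ELISA in a human vascular co-culture of endothelium and PBMC at 24 h.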

[19] = read-out: CD69, CD69 (gene 969); assay: BSK_SAg_CD69: BioMAP Diversity Plus: SAg Assay for CD69 Biomarker Activity (AID 2283089); settings: primary human HUVEC with PBMC; actives raise or lower the signal;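 as to AC50: cell surface CD69 protein quantified by ELISA with fluorescence detection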
Summary of the method: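 Values derive from bidirectional fitting relative to DMSO vehicle. Cells: umbilical vein endothelium plus peripheral blood mononuclear cells, treated 24 h before fluorescent ELISA for CD69.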

[20] = read-out: Monocyte Chemoattractant Protein-1 (MCP1), CCL2 (gene 6347); assay: BSK_SAg_MCP1: BioMAP Diversity Plus: SAg Assay for Monocyte Chemoattractant Protein-1 (MCP1) Biomarker Activity (AID 2283090); settings: primary human HUVEC with PBMC; actives raise or lower the signal
Summary of the method: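 MCP-1 levels in the endothelial–PBMC SAg co-culture were quantified by ELISA at 24 h post-dosing; both increases and decreases versus DMSO scored. Cytotoxicity monitored by SRB total protein in parallel cultures.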

Measured: AC50

Sequence of Tumor necrosis factor (Homo sapiens) (P01375 whole entry, looked up): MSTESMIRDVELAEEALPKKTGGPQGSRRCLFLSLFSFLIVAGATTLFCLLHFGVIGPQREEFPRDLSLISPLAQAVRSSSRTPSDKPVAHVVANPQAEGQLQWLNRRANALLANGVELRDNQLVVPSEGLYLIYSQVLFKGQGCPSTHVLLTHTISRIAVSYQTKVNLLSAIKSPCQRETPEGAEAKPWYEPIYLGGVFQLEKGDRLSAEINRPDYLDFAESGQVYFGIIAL
Sequence of E-selectin (Homo sapiens) (P16581 whole entry, looked up): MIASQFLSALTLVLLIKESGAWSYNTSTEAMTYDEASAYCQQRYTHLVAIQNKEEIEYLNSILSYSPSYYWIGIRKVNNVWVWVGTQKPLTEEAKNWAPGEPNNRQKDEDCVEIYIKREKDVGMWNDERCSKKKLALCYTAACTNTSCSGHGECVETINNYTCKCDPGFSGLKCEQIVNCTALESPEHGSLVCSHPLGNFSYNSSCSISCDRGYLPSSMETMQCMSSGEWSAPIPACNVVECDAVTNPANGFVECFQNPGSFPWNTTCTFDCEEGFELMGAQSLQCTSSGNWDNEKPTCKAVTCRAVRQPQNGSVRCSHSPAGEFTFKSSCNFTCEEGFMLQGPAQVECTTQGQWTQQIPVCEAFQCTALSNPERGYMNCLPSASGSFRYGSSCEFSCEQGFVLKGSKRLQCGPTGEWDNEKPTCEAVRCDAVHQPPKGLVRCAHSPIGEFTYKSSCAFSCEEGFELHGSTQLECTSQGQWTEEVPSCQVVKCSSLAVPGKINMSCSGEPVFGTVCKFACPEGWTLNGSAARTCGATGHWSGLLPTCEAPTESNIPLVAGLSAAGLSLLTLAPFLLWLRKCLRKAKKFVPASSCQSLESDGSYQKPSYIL

O=C(O)c1c(Cl)ccc2cc(Cl)cnc12
inactive: all assays above

CCCC(=NOCC)C1=C(O)CC(CC(C)SCC)CC1=O (configuration not stated)
not listed: [16]
inactive: all other assays above

CC1(C)C(C(=O)OC(C#N)c2cccc(Oc3ccccc3)c2)C1(C)C (configuration not stated)
active: [4] 5.56 µM | [6] 12.9 µM | [12] 6.92 µM | [15] 5.68 µM | [17] 12.1 µM | [18] 14.1 µM | [19] 12.2 µM
not listed: [5]
inactive: all other assays above

O=C(Nc1ccccc1-c1ccc(Cl)cc1)c1cccnc1Cl
active: [3] 0.843 µM
not listed: [5]
inactive: all other assays above

COCC(C)N(C(=O)CCl)c1c(C)csc1C (configuration not stated)
active: [16] 3.97 µM
inactive: [1] | [2] | [3] | [4] | [6] | [7] | [8] | [9] | [10] | [11] | [12] | [13] | [14] | [15] | [16] | [17] | [18] | [19] | [20]

CCCCC(C#N)(Cn1cncn1)c1ccc(Cl)cc1 (configuration not stated)
active: [12] 12 µM
inactive: all other assays above
